Most compounds without a hit are left out; they make up all but 5.1% or so of the library.
RAM network inh = inhibitors of the yeast RAM network, primary screen, dse1pr::URA3 reporter, 5-FOA selection | inhibition, % at 50 µM | hit rate 1.8% among 190,000 | S. cerevisiae dse1pr::URA3 reporter, 5-FOA growth OD615, 2 d; analog-sensitive cbk1-as2 kinase mutant strain;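 active = inhibition above a set limit, 3 SD over mean compound inhibition, cut at about 8.4% in these data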;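 note: inhibition rescues growth on 5-FOA so higher OD means more RAM inhibition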
ROMK mod = ROMK potassium channel modulators, primary screen, cell-based, thallium flux, MLSMR library; Tet-inducible ROMK, thallium flux fluorescence; actives lie on both sides; hit rate 2% among 130,000; AID 1918, 2009; B-score at 10 µM;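 active = signal ratio slope over the read window, or its plate-corrected B-score, at least 3 SD from the plate mean, either direction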;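 note: B-score of the F/F0 ratio slope over 7 to 12 s after thallium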
Target sequence (P48048 whole entry, looked up): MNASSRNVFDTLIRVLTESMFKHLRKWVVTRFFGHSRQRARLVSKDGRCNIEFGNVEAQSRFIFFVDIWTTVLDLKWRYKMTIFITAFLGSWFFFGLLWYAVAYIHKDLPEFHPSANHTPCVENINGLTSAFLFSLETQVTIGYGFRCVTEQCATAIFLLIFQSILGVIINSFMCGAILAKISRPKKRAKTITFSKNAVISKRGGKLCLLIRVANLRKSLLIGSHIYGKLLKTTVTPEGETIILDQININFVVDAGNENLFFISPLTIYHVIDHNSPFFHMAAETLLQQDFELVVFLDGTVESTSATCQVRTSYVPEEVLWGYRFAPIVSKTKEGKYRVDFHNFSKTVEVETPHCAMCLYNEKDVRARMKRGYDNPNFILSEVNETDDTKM
S1P4 agonist = S1P4 receptor agonists, primary screen, cell-based; S1P4-expressing cell line, agonist reporter assay; activation, % at 4.98 µM; Sphingosine 1-phosphate receptor 4 (Homo sapiens), O95977; hit rate 0.35% among 220,000; in the data active = activation above about 11%
S1P4 antagonist = S1P4 receptor antagonists, primary screen, cell-based. AID 1510, 2009. hit rate 0.26% among 220,000. Sphingosine 1-phosphate receptor 4 (Homo sapiens), O95977. inhibition, % at 4.98 µM. S1P4-expressing cells, antagonist mode, reporter read-out; in the data active = inhibition above about 29%
Cl transport mod = KCC2 cotransporter modulators, thallium flux, primary screen, cell-based, HEK293 KCC2, FluoZin-2 fluorescence, MLSMR | Solute carrier family 12 member 5 (Homo sapiens), Q9H2X9 | hit rate 2.2% among 190,000 | B-score of Tl+ flux slope (higher = more flux/activation; lower = inhibition) at 10 µM | KCC2 cells, thallium flux FluoZin-2 fluorescence;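 active = thallium flux slope and its plate-corrected score both differing from the plate sample mean at a set confidence after two filtering rounds, in either direction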;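 note: slope of fluorescence scaled to starting intensity during 10 to 20 s after thallium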
S1P3 antag = S1P3 receptor antagonists, primary screen, cell-based; CHO S1P3 NFAT-BLA reporter, FRET fluorescence, antagonist mode; inhibition, % at 4.98 µM; hit rate 0.27% among 170,000; AID 485, 2006;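 active = inhibition above the plate cutoff, the mean inhibition of test wells on that plate plus 3 SD, cut at about 28% in these data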;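 note: cells challenged with S1P at its EC80 of 0.8 µM; blue over green emission ratio from cleaved BLA substrate after 4 h stimulation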
RAM efflux-def = 5-FOA growth of efflux-deficient control yeast, dose response, counter-screen for RAM network inhibitor project, S. cerevisiae, OD615; shares compounds with RAM network inh; S. cerevisiae efflux-deficient reporter strain, 5-FOA growth OD615, 2 days; max inhibition, %; 1,200 tested, under 10 active; AID 1305, 2008; call rule not given here
Numbers stand for hits; . = inactive; / = no result given.

SMILES	RAM network inh	ROMK mod	S1P4 agonist	S1P4 antagonist	Cl transport mod	S1P3 antag	RAM efflux-def
Cc1cccc(CSc2nc3sc(C)c(C)c3c(=O)n2Cc2ccco2)c1	22	/	.	.	/	/	.
Cc1ccccc1OCC(O)Cn1c2ccccc2c2ccccc21 (stereo unspecified)	12.6	/	.	.	/	/	.
C=CCn1c(SCC(=O)NC)nc2sc3c(c2c1=O)CCC3	.	.	.	.	.	/	/
CCOCCn1c(CN2CCCCC2)nc2c1c(=O)n(C)c(=O)n2C	/	/	/	/	/	.	/
Nc1cc(C(=O)c2ccccc2)ccc1[N+](=O)[O-]	.	.	.	.	.	.	/
CCN(CC)S(=O)(=O)c1cc(C(=O)OCC(=O)Nc2cccc(Br)c2)ccc1F	15	.	.	.	.	.	.
Cn1c(Sc2ccc([N+](=O)[O-])cc2C(F)(F)F)nnc1-c1ccccc1	.	.	.	.	.	/	/
COc1ccc(C2CC(c3ccccc3)=NN2C(=O)CSc2ncn[nH]2)cc1 (stereo unspecified)	.	.	.	.	.	.	/
CC(C)Cc1csc(NC(=O)c2ccccc2Cl)c1C(=O)O	.	/	.	.	.	.	/
CCOC(=O)Cc1csc(NC(=O)NC2(C(F)(F)F)Oc3ccccc3O2)n1	14	.	.	.	/	/	.
Nn1c(=O)[nH]c2ccccc2c1=O	.	.	.	.	.	.	/
Cc1ccc(-c2csc(N(CC3CCCO3)C(=O)c3ccco3)n2)cc1 (stereo unspecified)	13	.	.	.	.	.	.
CCCCc1ccc(-c2csc(/C(C#N)=C\c3ccco3)n2)cc1	15	/	.	.	.	.	.
CCOc1cc(S(=O)(=O)Nc2ccc(CC)cc2)ccc1Cl	14.3	.	.	.	.	/	.
COc1ccc(OCC(=O)Nc2ccc(S(=O)(=O)N3CCCCCC3)cc2)cc1	.	/	.	.	.	.	/
CCOP(=O)(OCC)c1nc(-c2cccc3ccccc23)oc1NCc1ccc(OC)cc1	12.9	/	.	.	.	.	.
O=C(Nc1nnc(-c2ccccc2)o1)C1CCCCC1	.	/	.	.	/	/	/
COc1ccc(CC(=O)NNC(=O)CSc2ccc(C)cc2)cc1	.	.	.	.	.	.	/
CN1CCCN(Cc2nc(-c3cccc(C(F)(F)F)c3)no2)CC1	.	.	.	.	.	.	/
CSc1nc(N)c2c(C)c(C)sc2n1	.	.	.	.	.	.	/
O=C(/C=C/c1ccc2c(c1)OCCCO2)c1ccc2ccccc2c1O	12.3	/	.	.	.	.	.
COc1cccc(CNC(=O)CN2C(=O)CC(c3ccccc3)=Nc3ccccc32)c1	12.6	.	.	.	.	.	.
N#C/C(=C1\CCCN1)c1nc2ccccc2c(=O)[nH]1	.	.	.	.	/	.	/
Cc1ccc(CN2CCSc3ccc(C(=O)NCc4ccco4)cc32)cc1	13.5	/	.	.	.	.	.
CCOc1cccc(C(=O)NC(=S)Nc2ccc(Cl)cc2C(=O)O)c1	.	.	.	.	.	.	/
SMILES	RAM network inh	ROMK mod	S1P4 agonist	S1P4 antagonist	Cl transport mod	S1P3 antag	RAM efflux-def
CCOc1ccc(C(=O)c2cc([N+](=O)[O-])ccc2Cl)cc1	/	/	.	.	.	/	/
CC(=O)Nc1ccc2c(c1)ncn2-c1ccc(C)cc1	.	.	.	.	/	.	/
CCOC(=O)CSc1nc2ccccc2c(=O)n1CC	.	.	.	.	.	.	/
CC1(C)CC2CC(C)(CN2Cc2c(O)ccc3ccccc23)C1 (stereo unspecified)	.	.	.	.	.	.	/
COc1cc(NC(=S)NC2CC2)c(OC)cc1Cl	.	.	.	.	.	.	/
CCN=c1scc(-c2cccs2)n1/N=C/c1cc(OC)ccc1O	12	/	.	.	.	.	.
CCOC(=O)CSc1nc(-c2ccccc2)nc2ccc(F)cc12	13	.	.	.	/	/	.
COc1ccc(COc2ccsc2C(=O)Nc2ccc(Cl)c(Cl)c2)cc1	14	/	.	.	/	/	.
C/C(=N\NC(=O)c1ccc2c(c1)OCO2)c1ccc(O)cc1	/	/	.	.	.	.	/
CCOc1nc(-c2ccccc2)ccc1-c1noc(COc2ccccc2)n1	17.2	/	.	.	.	.	.
CCN(CC)c1nc(SCCOC(=O)Nc2ccccc2)nc(N(CC)CC)n1	18	.	.	.	.	/	.
CCO[C@@H]1OC(C(=O)Nc2ccccc2)=C[C@H](C2CC2)[C@H]1CCCO	.	/	.	.	.	.	/
COc1ccc2c(c1)C(=O)/C(=C/C=C/c1ccccc1)CC2	15	/	.	.	.	/	.
O=C(COC(=O)c1cc(Cl)ccc1[N+](=O)[O-])NCc1ccc(Cl)cc1Cl	13.5	.	.	.	.	.	.
N#C/C(=C\c1ccc(-c2ccc(S(=O)(=O)N3CCOCC3)cc2)o1)C(=O)NC1CC1	13.0	.	.	.	.	.	.
COc1ccc2c(c1)CCc1c(C(=O)NCCc3ccc(OC)c(OC)c3)noc1-2	13.6	/	.	.	/	.	.
O=C(/C=C/c1cccc(Br)c1)N1CCN(c2cccc(C(F)(F)F)c2)CC1	16	.	.	.	.	.	.
CN(C)c1ccc(/C=C2\C(=N)N3C(=NC2=O)Sc2cc(S(C)(=O)=O)ccc23)cc1	/	.	.	.	.	.	/
Cc1ccccc1C(=O)Nc1ccccc1C(=O)N/N=C\c1ccco1	.	.	.	.	.	/	/
Cc1cc(C)c(OC2(c3ccccc3)OC(=O)c3ccccc32)c(C)c1 (stereo unspecified)	12	/	.	.	.	/	.
CCO[C@H]1OC(C(=O)N2CCN(C)CC2)=C[C@@H](C)[C@@H]1CCCO	.	/	.	.	.	.	/
CN(C)/C=N/NC(=O)c1ccccc1	.	.	.	.	.	.	/
Cc1cc(NC(=O)CSc2nc(=O)cc(N)n2-c2ccc(Cl)cc2)no1	.	.	.	.	.	.	/
Cc1nn(Cc2c(Cl)cccc2Cl)c(C)c1NC(=O)Cn1nc([N+](=O)[O-])c(Cl)c1C	12.5	/	.	.	.	.	.

Screens deposited in PubChem by several laboratories.
